This is an account of results in PubChem BioAssay (NCI).

Some test systems named below: T-47D breast; BT-549 breast; MDA-MB-435 melanoma; SW-620 colon; MCF7 breast; HCT-116 colon; HCC-2998 colon; KM12 colon.
What all share (test): NCI-60 one-dose screen, 48 h (100 = growth as untreated, 0 = no growth, -100 = all killed)
Holding throughout (conditions): 10 µM unless noted

Compounds without any hit were thinned out: in the full panel of roughly 83,000, 20% have a hit.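 In brief: 96-well plates, 48 h treatment, single concentration, percent growth endpoint.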 A number with no mark means an inactive call. The source made the active and inactive calls. The calls were made as follows: active = growth percent below 10; inactive = the rest.

For the compound `COc1ccc(/C=C2\CN(C(=O)C(Cl)Cl)C/C(=C\c3ccc(OC)c(OC)c3)C2=O)cc1OC`, the growth was 0.33% (active) with T-47D breast; -41% (active) in the experiment on BT-549 breast; -34.3% (active) in the experiment on MDA-MB-435 melanoma; -41.4% (active) in the experiment with SW-620 colon; 0.517% (active) in the experiment on MCF7 breast; -83.6% (active) with HCT-116 colon. Moreover, the growth in the experiment with HCC-2998 colon is -95.5% (active); in the experiment on KM12 colon, -49.7% (active).
For the compound `O=S(O)c1cc(Cl)cc(Cl)c1OCc1ccccc1`, the growth in the experiment on T-47D breast is 102%; with BT-549 breast, 107%; in the experiment on MDA-MB-435 melanoma it was 107%; in the experiment on SW-620 colon it was 107%; in the experiment on MCF7 breast, 100%; with HCT-116 colon, 96.2%. The results for the growth in the experiment on HCC-2998 colon and in the experiment with KM12 colon were 102% and 105%, respectively.
For the compound `COc1cc2c(cc1OCCCN1CCN(C(=S)SCCC(C#N)(c3ccccc3)c3ccccc3)CC1)N=C[C@@H]1CCCN1C2=O`, the growth was -50.5% (active) in the experiment with T-47D breast; -89.7% (active) in the experiment on BT-549 breast; -15.2% (active) with MDA-MB-435 melanoma; -100% (active) in the experiment with SW-620 colon; -86.1% (active) in the experiment with MCF7 breast; -93.5% (active) in the experiment on HCT-116 colon. The figures for the growth in the experiment on HCC-2998 colon and with KM12 colon were -86.8% (active) and -75.1% (active), respectively.
With `CN(C)Cc1ccc(NC(=O)c2cncc(C#Cc3cnc(N)c4ncccc34)c2)cc1C(F)(F)F`, the growth in the experiment on T-47D breast is 99%; in the experiment with BT-549 breast, 102%; in the experiment on MDA-MB-435 melanoma, -75.1% (active); in the experiment on SW-620 colon, -78.7% (active); in the experiment on MCF7 breast, -72.4% (active); with HCT-116 colon it was 47.7%. Besides, the growth with HCC-2998 colon is 3.86% (active); in the experiment on KM12 colon it was -40.4% (active).
On to `Nc1[nH]nc2nc(-c3ccccc3)n3c4ccccc4nc3c12`, for which the growth in the experiment with T-47D breast is 90.1%; with BT-549 breast, 105%; in the experiment with MDA-MB-435 melanoma, 98.7%; with SW-620 colon, 95.8%; with MCF7 breast, 92.7%; with HCT-116 colon it was 99.4%. The growth in the experiment with HCC-2998 colon was 110%; in the experiment with KM12 colon it was 104%.
On to `CCN(CC)CCOc1ccc(Nc2ncc3cc(-c4c(Cl)cccc4Cl)c(=O)n(CCOC)c3n2)cc1`, for which the growth is 29.4% with T-47D breast; -15.1% (active) in the experiment on BT-549 breast; 1.33% (active) in the experiment on MDA-MB-435 melanoma; 7.96% (active) in the experiment with SW-620 colon; 17.2% with MCF7 breast; -40.6% (active) in the experiment on HCT-116 colon. In addition, the values for the growth in the experiment with HCC-2998 colon and with KM12 colon were 9.52% (active) and 15.9%, respectively.
Regarding `O=C(Nc1cccnc1Nc1ccccc1)c1cn(Cc2cccc(Oc3ccccc3)c2)nn1`, the growth is 71.3% with T-47D breast; 66.2% in the experiment on BT-549 breast; -19.3% (active) with MDA-MB-435 melanoma; 42.4% in the experiment on SW-620 colon; 23.5% in the experiment on MCF7 breast; 33.1% in the experiment with HCT-116 colon. The figures for the growth with HCC-2998 colon and with KM12 colon were 90.1% and 35%, respectively.
Take `[N-]=[N+]=NCC1OC(n2cnc3c(NC(=O)Nc4ccccc4)ncnc32)C2OC(=O)CC12` (stereo not given): the growth is 103% in the experiment on T-47D breast; 104% with BT-549 breast; 109% in the experiment with MDA-MB-435 melanoma; 105% with SW-620 colon; 92.3% with MCF7 breast; 101% with HCT-116 colon. Also, the growth in the experiment with HCC-2998 colon is 107%; in the experiment with KM12 colon, 106%.
In the case of `COC1C(O)CC(OC2CC(OC3CC(O[C@@H]4C(=O)c5c(cc6cc(OC7CC(OC8CC(O)C(O)C(C)O8)C(O)C(C)O7)c(C)c(O)c6c5O)CC4[C@H](OC)C(=O)O)OC(C)C3O)OC(C)C2O)OC1C` (stereo not given in full), the growth in the experiment on T-47D breast is 25.5%; in the experiment on BT-549 breast, 21.4%; in the experiment on MDA-MB-435 melanoma, 28.8%; in the experiment with SW-620 colon, 32%; in the experiment with MCF7 breast, 10.1%; with HCT-116 colon, 15.4%. Moreover, the growth in the experiment with HCC-2998 colon is 38.6%; with KM12 colon, 22.9%.
Turning to `NS(=O)(=O)c1ccc(C(=O)NN2C(=O)c3ccccc3C2=O)cc1`, the growth with T-47D breast was 98.4%; in the experiment with BT-549 breast it was 109%; with MDA-MB-435 melanoma it was 103%; in the experiment with SW-620 colon, 104%; with MCF7 breast, 96.1%; in the experiment with HCT-116 colon, 110%. In addition, the growth in the experiment with HCC-2998 colon is 108%; in the experiment with KM12 colon, 102%.
With `OC1(c2ccccc2)c2ccccc2N(c2ccccc2)c2ccc(Cl)cc21` (stereo not given), the growth was -85.1% (active) in the experiment on T-47D breast; -78.7% (active) with BT-549 breast; -81.5% (active) in the experiment with MDA-MB-435 melanoma; -85.7% (active) with SW-620 colon; -88% (active) in the experiment with MCF7 breast; -85.9% (active) with HCT-116 colon. Besides, the growth in the experiment on HCC-2998 colon was -90.1% (active); with KM12 colon, -87.6% (active).
On to `C#CCOc1ccc2nc(CCl)c(Cl)c(Nc3cccc(C(F)(F)F)c3)c2c1`, for which the growth in the experiment with T-47D breast is 65.9%; with BT-549 breast it was 60.6%; with MDA-MB-435 melanoma, 84.1%; in the experiment with SW-620 colon, 66.4%; in the experiment with MCF7 breast it was 40.7%; in the experiment on HCT-116 colon it was 64%. The growth with HCC-2998 colon was 98.3%; with KM12 colon, 93.6%.
For `CCCCCCCCCCCCCCCCCCOc1ccccc1CC(=O)NCC[N+](C)(C)C`, the growth in the experiment with T-47D breast was 73.2%; with BT-549 breast it was 57.6%; in the experiment on MDA-MB-435 melanoma it was 73.1%; in the experiment with SW-620 colon, 45.1%; in the experiment on MCF7 breast it was 57.6%; in the experiment on HCT-116 colon, 45.2%. For the same compound, the growth in the experiment with HCC-2998 colon was 29.9%; in the experiment with KM12 colon it was -27% (active).
`O=C(/C=C/C12c3ccccc3C(c3ccccc31)C1C(=O)NC(=O)C12)c1ccco1` (stereo not given): the growth in the experiment with T-47D breast was 18.6%; in the experiment on BT-549 breast it was 19.3%; in the experiment on MDA-MB-435 melanoma, 0.633% (active); with SW-620 colon, 27.4%; with MCF7 breast, 12.8%; in the experiment on HCT-116 colon, 7.57% (active). For the same compound, the growth is 103% in the experiment with HCC-2998 colon and 12.9% in the experiment with KM12 colon.
Take `O=[N+]([O-])c1c(O)c(Cl)cc(Cl)c1Cl`: the growth is 97.6% in the experiment on T-47D breast; 106% in the experiment with BT-549 breast; 114% with MDA-MB-435 melanoma; 115% in the experiment with SW-620 colon; 98.8% in the experiment on MCF7 breast; 100% with HCT-116 colon. Besides, the growth is 96.5% in the experiment on HCC-2998 colon and 112% with KM12 colon.
